# The full data set covers some 8,800 targets. This sample favours those with a hit. About 0.5% of all pairs of compound and target were hits. A number with no mark means an inactive call.
# Columns and labels:
# Assay in all cases: log2 fold change, soluble protein after heating vs DMSO (PISA); higher = thermal stabilisation; K562 lysate, 10 uM; active = over 0.2 and 3.5 SD of the protein, either way, in both replicates (recomputed)
# [1] = compound: C=CC(=O)N1CCC[C@@H](n2nc(-c3ccc(Oc4ccccc4)cc3)c3c(N)ncnc32)C1 [ibrutinib]
# Outline: (§1)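 Following dounce homogenisation of K562 pellets in PBS pH 7.4 with 1 mM MgCl2, crude extract at 1 mg/mL protein was incubated for 30 min with 10 μM compound. Aliquots were then heated for 3 min over 48°C-58°C and pooled, NP-40 was added to 0.5% at 4°C, and soluble protein was recovered as the supernatant at 21,000xg for 90 min. Channel-sum-equalised TMTpro 16plex LC-MS/MS quantified this protein. Each value, from duplicates, is a log-two fold change in thermal stability relative to solvent controls.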
# [2] = compound: CC(=O)c1cnc2ccc(-c3cc(Cl)c(O)c(Cl)c3)nc2c1N[C@H]1CC[C@H](CN(C)C)CC1
# Outline: as §1
# [3] = compound: CC(C)(C)Cn1c(N)nc2ccc(-c3[nH]c(C(C)(C)C)nc3-c3ccc(F)cc3)nc21 [ralimetinib]
# Outline: as §1
# [4] = compound: CC(C)(O)CC(=O)NCCn1ccc2ncnc(Nc3ccc(Oc4cccc(C(F)(F)F)c4)c(Cl)c3)c21
# Outline: as §1
# [5] = compound: CC(C)C1=C2N=C(C=C(N2N=C1)NCC3=CC=CC=C3)NCCCCCCN
# Outline: as §1
# [6] = compound: CC1=C(C(CC(=O)N1)C2=CC=C(C=C2)C(F)(F)F)C(=O)NC3=C(C=C4C(=C3)C=NN4)F
# Outline: as §1
# [7] = compound: CC1=C(C2=C(C=C1)C(=O)C3=CC=CC=C3N2CCCN)C
# Outline: as §1
# [8] = compound: CC1=C(C=C(C=C1)NC(=O)C2=CC(=CC=C2)C(C)(C)C#N)NC3=CC4=C(C=C3)N=CN(C4=O)C
# Outline: as §1
# [9] = compound: CC1=C(C=C(C=C1)NC(=O)C2=CC(=CC=C2)N(C)C)NC(=O)C3=CC=C(C=C3)O
# Outline: as §1
# [10] = compound: CC1=CC=C(C=C1)SC2=C3C=C(SC3=CN=C2)C(=O)N
# Outline: as §1
# [11] = compound: CCCS(=O)(=O)Nc1ccc(F)c(C(=O)c2c[nH]c3ncc(-c4ccc(Cl)cc4)cc23)c1F [vemurafenib]
# Outline: as §1
# [12] = compound: CCCS(=O)(=O)Nc1ccc(F)c(C(=O)c2c[nH]c3ncc(Cl)cc23)c1F
# Outline: as §1
# [13] = compound: CCN(CCCOc1ccc2c(Nc3cc(CC(=O)Nc4cccc(F)c4)[nH]n3)ncnc2c1)CCOP(=O)(O)O [barasertib]
# Outline: as §1
# [14] = compound: CC[C@@H]1C(=O)N(C)c2cnc(Nc3ccc(C(=O)NC4CCN(C)CC4)cc3OC)nc2N1C1CCCC1
# Outline: as §1
# [15] = compound: CC[C@@H]1C(=O)N(C)c2cnc(Nc3ccc(C(=O)N[C@H]4CC[C@H](N5CCN(CC6CC6)CC5)CC4)cc3OC)nc2N1C(C)C [volasertib]
# Outline: as §1
# [16] = compound: CCn1c(C(=O)N(C2CC2)C2CC2)cc2c3c(ncn3C)c(Nc3cc(C)n(C)n3)nc21
# Outline: as §1
# [17] = compound: CCn1cc(-c2ccnc3[nH]c(-c4cccc(CN(C)C)c4)cc23)c(-c2ccc(NC(=O)N(C)C)cc2)n1
# Outline: as §1
# [18] = compound: CN1CCC(CNc2ccc3ncc(-c4cccc(OC(F)(F)F)c4)n3n2)CC1
# Outline: as §1
# [19] = compound: CN1CCN(CCOc2cc(OC3CCOCC3)c3c(Nc4c(Cl)ccc5c4OCO5)ncnc3c2)CC1 [saracatinib]
# Outline: as §1
# [20] = compound: CN1CCN(c2nc(C3=C(c4c[nH]c5ccccc45)C(=O)NC3=O)c3ccccc3n2)CC1 [sotrastaurin]
# Outline: as §1
# Sequence of UniProt Q9NR22 (Q9NR22 whole entry, looked up): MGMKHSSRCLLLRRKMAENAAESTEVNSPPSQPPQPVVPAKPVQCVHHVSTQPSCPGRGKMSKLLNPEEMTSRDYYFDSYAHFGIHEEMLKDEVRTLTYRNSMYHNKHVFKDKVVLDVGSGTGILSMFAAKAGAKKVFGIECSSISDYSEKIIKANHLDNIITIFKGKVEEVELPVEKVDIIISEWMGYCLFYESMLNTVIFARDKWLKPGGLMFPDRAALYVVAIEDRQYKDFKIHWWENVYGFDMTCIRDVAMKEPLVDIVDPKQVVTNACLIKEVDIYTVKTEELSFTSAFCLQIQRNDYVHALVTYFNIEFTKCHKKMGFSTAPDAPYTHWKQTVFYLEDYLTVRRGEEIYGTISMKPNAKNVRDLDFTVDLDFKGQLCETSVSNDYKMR
# Sequence of UniProt Q9Y606 (Q9Y606 whole entry, looked up): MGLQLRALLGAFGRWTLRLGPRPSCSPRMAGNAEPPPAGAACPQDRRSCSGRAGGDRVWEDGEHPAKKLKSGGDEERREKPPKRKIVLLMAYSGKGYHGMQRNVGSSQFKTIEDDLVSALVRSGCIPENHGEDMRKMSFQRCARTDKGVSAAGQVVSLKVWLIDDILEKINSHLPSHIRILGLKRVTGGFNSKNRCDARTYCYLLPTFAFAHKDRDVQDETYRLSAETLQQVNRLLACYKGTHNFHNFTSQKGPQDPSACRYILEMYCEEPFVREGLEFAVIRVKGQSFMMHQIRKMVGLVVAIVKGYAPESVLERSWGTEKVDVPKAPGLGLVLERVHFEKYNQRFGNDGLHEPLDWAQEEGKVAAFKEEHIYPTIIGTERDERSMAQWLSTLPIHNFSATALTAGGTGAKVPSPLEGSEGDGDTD
# Sequence of UniProt P53350 (P53350 whole entry, looked up): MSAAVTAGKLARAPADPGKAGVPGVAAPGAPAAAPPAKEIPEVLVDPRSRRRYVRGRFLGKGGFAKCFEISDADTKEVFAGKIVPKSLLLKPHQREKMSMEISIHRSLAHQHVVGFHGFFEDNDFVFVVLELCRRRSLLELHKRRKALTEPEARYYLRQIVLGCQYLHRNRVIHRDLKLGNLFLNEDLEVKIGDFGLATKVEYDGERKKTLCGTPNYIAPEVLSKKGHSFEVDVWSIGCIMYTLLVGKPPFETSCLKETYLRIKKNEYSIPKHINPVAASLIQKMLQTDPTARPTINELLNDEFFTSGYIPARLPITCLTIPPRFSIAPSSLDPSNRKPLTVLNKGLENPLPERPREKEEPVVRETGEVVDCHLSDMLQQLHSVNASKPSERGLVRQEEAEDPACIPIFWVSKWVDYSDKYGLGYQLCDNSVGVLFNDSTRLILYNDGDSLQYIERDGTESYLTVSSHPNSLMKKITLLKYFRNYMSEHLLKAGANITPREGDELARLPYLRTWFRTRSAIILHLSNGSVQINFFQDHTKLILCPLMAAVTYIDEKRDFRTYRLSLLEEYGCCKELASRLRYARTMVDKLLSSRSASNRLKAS
# Sequence of UniProt Q9P215 (Q9P215 whole entry, looked up): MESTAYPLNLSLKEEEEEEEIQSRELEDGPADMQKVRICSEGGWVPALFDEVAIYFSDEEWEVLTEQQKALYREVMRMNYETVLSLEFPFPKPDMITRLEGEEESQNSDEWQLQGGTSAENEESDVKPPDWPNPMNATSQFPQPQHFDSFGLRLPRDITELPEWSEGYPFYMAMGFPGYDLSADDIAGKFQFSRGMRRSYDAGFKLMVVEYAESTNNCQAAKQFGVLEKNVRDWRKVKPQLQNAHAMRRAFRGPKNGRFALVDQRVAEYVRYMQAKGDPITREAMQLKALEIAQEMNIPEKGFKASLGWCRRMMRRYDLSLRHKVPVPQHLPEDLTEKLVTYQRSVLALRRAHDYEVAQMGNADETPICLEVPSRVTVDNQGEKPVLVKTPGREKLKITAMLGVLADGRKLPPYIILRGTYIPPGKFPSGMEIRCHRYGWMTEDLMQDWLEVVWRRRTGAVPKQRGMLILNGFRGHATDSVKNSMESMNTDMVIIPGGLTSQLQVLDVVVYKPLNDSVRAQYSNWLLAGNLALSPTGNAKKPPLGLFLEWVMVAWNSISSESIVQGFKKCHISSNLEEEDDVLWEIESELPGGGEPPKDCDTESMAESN
# Sequence of UniProt P28328 (P28328 whole entry, looked up): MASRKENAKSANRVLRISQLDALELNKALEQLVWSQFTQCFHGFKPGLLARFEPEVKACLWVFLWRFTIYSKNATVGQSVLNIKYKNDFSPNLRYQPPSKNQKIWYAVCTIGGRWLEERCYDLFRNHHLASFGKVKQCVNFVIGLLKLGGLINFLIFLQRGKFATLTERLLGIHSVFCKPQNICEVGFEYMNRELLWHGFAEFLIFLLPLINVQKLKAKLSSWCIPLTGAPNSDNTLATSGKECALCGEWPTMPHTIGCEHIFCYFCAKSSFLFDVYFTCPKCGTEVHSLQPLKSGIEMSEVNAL
# Sequence of UniProt Q9UHV9 (Q9UHV9 whole entry, looked up): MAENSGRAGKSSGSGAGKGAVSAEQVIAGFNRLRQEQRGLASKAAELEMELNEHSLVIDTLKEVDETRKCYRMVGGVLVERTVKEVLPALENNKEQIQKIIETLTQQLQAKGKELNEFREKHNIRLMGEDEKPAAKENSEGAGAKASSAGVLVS
# Sequence of UniProt Q15173 (Q15173 whole entry, looked up): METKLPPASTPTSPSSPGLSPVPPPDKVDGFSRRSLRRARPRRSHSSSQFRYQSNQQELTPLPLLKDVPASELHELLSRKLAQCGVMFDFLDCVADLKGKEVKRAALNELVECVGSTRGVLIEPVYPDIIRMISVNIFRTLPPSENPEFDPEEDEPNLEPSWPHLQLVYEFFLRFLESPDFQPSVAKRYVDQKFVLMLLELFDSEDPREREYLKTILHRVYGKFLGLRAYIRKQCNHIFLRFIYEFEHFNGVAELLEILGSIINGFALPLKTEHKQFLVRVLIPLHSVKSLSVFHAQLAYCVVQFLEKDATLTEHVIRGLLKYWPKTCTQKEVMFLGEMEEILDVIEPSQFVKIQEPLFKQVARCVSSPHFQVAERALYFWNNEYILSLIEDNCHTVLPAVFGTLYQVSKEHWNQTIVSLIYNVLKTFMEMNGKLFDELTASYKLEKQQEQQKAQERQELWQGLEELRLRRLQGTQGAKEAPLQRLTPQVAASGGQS
# Sequence of UniProt Q9UHX1 (Q9UHX1 whole entry, looked up): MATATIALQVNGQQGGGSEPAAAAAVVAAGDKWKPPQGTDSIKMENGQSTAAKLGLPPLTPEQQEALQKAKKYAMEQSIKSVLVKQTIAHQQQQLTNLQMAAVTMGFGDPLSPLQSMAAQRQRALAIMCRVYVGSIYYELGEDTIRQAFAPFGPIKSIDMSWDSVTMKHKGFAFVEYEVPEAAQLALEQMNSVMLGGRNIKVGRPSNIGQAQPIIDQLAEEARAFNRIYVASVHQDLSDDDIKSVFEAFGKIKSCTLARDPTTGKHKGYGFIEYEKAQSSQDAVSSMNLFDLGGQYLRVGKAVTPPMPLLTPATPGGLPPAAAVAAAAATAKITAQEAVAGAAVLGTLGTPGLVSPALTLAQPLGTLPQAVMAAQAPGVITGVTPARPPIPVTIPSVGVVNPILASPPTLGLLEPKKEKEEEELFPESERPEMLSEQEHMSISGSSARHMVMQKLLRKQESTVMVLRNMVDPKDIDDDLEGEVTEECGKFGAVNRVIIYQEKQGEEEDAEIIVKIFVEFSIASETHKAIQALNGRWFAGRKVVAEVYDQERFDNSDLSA
# Sequence of UniProt Q15054 (Q15054 whole entry, looked up): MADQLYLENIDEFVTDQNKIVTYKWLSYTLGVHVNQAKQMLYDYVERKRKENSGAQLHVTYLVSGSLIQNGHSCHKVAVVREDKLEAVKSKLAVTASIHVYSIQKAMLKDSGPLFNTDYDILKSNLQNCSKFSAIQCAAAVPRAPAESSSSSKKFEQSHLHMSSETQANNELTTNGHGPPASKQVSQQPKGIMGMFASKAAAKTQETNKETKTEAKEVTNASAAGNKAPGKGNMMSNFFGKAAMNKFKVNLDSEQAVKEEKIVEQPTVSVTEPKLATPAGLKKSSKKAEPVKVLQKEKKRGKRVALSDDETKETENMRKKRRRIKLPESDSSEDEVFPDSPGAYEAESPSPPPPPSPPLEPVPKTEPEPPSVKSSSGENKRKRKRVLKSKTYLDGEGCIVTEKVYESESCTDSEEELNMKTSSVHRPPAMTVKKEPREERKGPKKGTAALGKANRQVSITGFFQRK
# Sequence of UniProt P78356 (P78356 whole entry, looked up): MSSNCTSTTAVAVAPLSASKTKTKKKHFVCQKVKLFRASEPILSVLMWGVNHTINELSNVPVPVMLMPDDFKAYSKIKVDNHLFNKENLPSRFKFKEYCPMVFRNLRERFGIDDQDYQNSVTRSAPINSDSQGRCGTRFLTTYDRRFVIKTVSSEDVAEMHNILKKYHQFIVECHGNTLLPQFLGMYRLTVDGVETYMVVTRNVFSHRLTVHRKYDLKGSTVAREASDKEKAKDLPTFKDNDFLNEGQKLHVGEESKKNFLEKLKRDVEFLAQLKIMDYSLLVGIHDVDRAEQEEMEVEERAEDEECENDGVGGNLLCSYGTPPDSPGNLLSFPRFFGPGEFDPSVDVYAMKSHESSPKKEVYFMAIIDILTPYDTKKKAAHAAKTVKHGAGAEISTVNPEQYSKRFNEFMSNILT
# Sequence of UniProt Q969Q6 (Q969Q6 whole entry, looked up): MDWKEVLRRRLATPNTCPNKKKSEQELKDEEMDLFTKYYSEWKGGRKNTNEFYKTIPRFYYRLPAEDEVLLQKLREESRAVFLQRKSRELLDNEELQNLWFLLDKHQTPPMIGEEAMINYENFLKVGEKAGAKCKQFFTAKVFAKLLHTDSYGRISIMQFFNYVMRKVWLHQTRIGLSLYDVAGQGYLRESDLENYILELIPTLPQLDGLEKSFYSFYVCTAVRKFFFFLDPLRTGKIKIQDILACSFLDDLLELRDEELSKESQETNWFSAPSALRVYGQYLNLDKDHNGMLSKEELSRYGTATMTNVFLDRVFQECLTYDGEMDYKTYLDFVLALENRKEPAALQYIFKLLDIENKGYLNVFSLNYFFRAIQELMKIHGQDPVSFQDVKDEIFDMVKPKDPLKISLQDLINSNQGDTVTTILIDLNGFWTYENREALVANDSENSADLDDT
Target,log2 fold change [1],log2 fold change [2],log2 fold change [3],log2 fold change [4],log2 fold change [5],log2 fold change [6],log2 fold change [7],log2 fold change [8],log2 fold change [9],log2 fold change [10],log2 fold change [11],log2 fold change [12],log2 fold change [13],log2 fold change [14],log2 fold change [15],log2 fold change [16],log2 fold change [17],log2 fold change [18],log2 fold change [19],log2 fold change [20]
POLD3 (UniProt Q15054),0.018,0.006,-0.027,-0.004,0.035,0.019,-0.008,-0.022,-0.017,-0.038,0.003,-0.005,0.004,-0.014,-0.045,-0.013,0.009,-0.03,0.028,-0.01
PIP4K2B (UniProt P78356),-0.002,0.043,0.016,0.023,-0.032,-0.043,-0.022,0.087,-0.044,-0.031,0.016,0.012,-0.045,0.21 (active),0.092,0.038,0.048,0.065,-0.045,-0.009
PPP2R5B (UniProt Q15173),0.042,0.033,0,-0.046,-0.055,,0.009,0.026,0.08,-0.053,-0.036,0,-0.016,-0.057,0.031,0,-0.01,-0.079,0.001,-0.074
PEX2 (UniProt P28328),0.017,-0.114,0.021,-0.098,0.023,0.14,-0.07,-0.002,0.065,0.035,0.079,-0.047,0.174,,0.024,0.052,0.011,0.024,-0.086,0.036
PFDN2 (UniProt Q9UHV9),0.103,0.006,0.08,0.08,0.005,0.016,0.034,-0.017,-0.033,-0.022,-0.049,0,0.064,-0.022,0.029,0.082,0.471 (active),-0.049,0.009,0.039
PUS1 (UniProt Q9Y606),0.006,0.004,0.013,-0.006,0.005,-0.009,-0.032,0.028,0.031,-0.021,0.026,0.002,0.055,-0.086,-0.077,0.028,-0.058,-0.02,0.035,-0.027
PUF60 isoform 2 (UniProt Q9UHX1),0.153,-0.049,0.045,0.004,-0.174,-0.021,,0.032,-0.036,0.013,-0.126,0.101,-0.057,0.047,0.021,-0.062,1.25 (active),-0.115,,-0.043
PRMT8 (UniProt Q9NR22),-0.073,-0.012,0.036,-0.018,0.003,-0.028,0.009,0.032,0.002,0.007,0.059,0.021,0.007,-0.009,-0.009,-0.005,-0.285 (active),0.179,-0.018,0.007
PUF60 (UniProt Q9UHX1),0.011,-0.004,-0.034,0.013,0.018,-0.02,0.009,-0.003,-0.001,0.004,0.002,0.015,-0.005,0.002,0.003,-0.015,0.116,-0.018,0,-0.02
PIK3CD (UniProt O00329),-0.14,0.222,-0.017,-0.123,-0.12,0.021,-0.032,0.04,0.098,-0.056,-0.094,0.005,-0.046,,-0.015,0.072,-0.109,0.398,-0.04,0.023
PPP2R3C (UniProt Q969Q6),0.108,0.089,0.109,0.036,-0.088,0.021,-0.02,,0.048,0.196,-0.081,-0.094,0.094,-0.244,0,0.071,-0.392 (active),0.115,0.04,
PFKFB2 (UniProt O60825),-0.007,-0.014,0.035,-0.017,-0.016,0.006,-0.001,-0.013,-0.011,-0.001,-0.011,0.011,0.008,0.004,-0.025,0.015,-0.021,-0.029,0.012,0.002
PSMB9 (UniProt P28065),-0.073,-0.196,0.052,-0.01,0.011,0.003,-0.047,0.096,-0.027,-0.178,-0.105,0.037,0.158,0.335 (active),0.028,-0.06,-0.165,0.027,0.037,0.018
PPP3CA isoform 2 (UniProt Q08209),0.017,0.012,-0.01,-0.052,-0.014,0,-0.03,0.03,0.028,-0.012,-0.008,-0.037,0.025,0.046,-0.005,0.032,0.115,-0.182,0,-0.005
PLK1 (UniProt P53350),-0.004,0.069,0.009,0.015,0.068,0.022,-0.019,0.032,0.036,-0.014,0.053,-0.009,0.003,,-0.009,0.014,0.165,-0.279,0.021,-0.335 (active)
POGK (UniProt Q9P215),0.051,-0.012,0.04,-0.026,-0.012,0.018,0.04,0.01,-0.047,0.027,-0.035,0.114,0.011,-0.005,0.033,-0.027,-0.397 (active),0.034,0.017,0.013
PTPN23 (UniProt Q9H3S7),0.024,0.007,0.029,0.007,-0.019,-0.014,0.01,-0.015,0.009,0.012,-0.008,0,0.003,-0.006,-0.042,0.026,-0.017,0.007,0.008,-0.001
